Source: PubChem BioAssay AID602399 (Sanford-Burnham Center for Chemical Genomics, 2012)
The whole screen tested about 360,000 compounds, of which about 2,800 (0.78%) were called active. This excerpt belongs to a sample that is enriched for actives. A number with no mark means an inactive call. No stated cut-off is given here; in the data, active means inhibition above about 26%; inactive means the rest.

Each compound was assayed on Nicotinate-nucleotide adenylyltransferase NadD (Staphylococcus aureus N315) (assay: inhibitors of S. aureus NadD, primary screen, biochemical, colorimetric, uHTS (AID 602399)). Conditions: purified NadD enzyme, colorimetric absorbance read-out; at 20 µM; hits give high values.

Structure (SMILES) | inhibition
C/C(=N\NC(=O)COc1c(C)cccc1C)c1cccs1 | -5.85%
CC(OC(=O)c1ccccc1N1C(=O)C2C3CCC(C3)C2C1=O)C(=O)c1ccccc1 (stereo not drawn) | -5.61%
Nc1[nH]c(=S)nc2nc(-c3ccccc3)c(-c3ccccc3)nc12 | 31.3% (active)
Cc1ccc(Nc2nc(-c3sc(NC(=O)c4ccccc4)nc3C)cs2)cc1 | 36.9% (active)
Cn1ncc([N+](=O)[O-])c1C(=O)Nc1cc(Cl)ccc1Cl | -3.19%
CNC(=O)C1CCN(S(=O)(=O)c2c(C)noc2/C=C/c2cccc(C)c2)CC1 | -4.39%
CCOc1cc(/C=C/C(=O)OCC(=O)NCCN2C(=O)CSC2=O)ccc1OCC(C)C | 0.893%
O=C(NCc1cccnc1)c1cnc2ccccc2n1 | 1.99%
N#Cc1c(NC(=O)CCCl)sc2c1CCCCC2 | -2.84%
COC(=O)[C@@]1(Cc2ccc(F)cc2)[C@H]2c3cc(C(=O)N4CCCC4)n(Cc4ccc(OC(F)(F)F)cc4)c3C[C@H]2CN1C(=O)c1ccccc1 | 13.9%
C=CC1=C(C(=O)O)N2C(=O)[C@@H](NC(=O)/C(=N/OCC(=O)O)c3csc(N)n3)[C@H]2SC1 | 94.8% (active)
COc1ccc(CCNC(=O)CN2C(=O)CCSc3ccccc32)c(OC)c1 | -0.893%
CCCCCCC(=O)Nc1nc(C)c(-c2csc(Nc3cc(Cl)ccc3OC)n2)s1 | 33% (active)
CC(C)c1nc(CNC(=O)CC2C(=O)NCCN2Cc2ccoc2)cs1 (stereo not drawn) | 0.09%
COC(=O)c1ccc2nc(-c3cccc(Br)c3)c(Cc3ccc(OC)cc3C)n2c1 | 20.8%
Cc1cc2nc(-c3ccc(Cl)cc3)c(Cc3cccc(F)c3)n2c(C)c1Br | 28.5%
Oc1ccc(-c2cccc(-c3ccc(O)cc3)c2)cc1 | 0.612%
CC(C)(C)c1ccc(Cn2nnc3c(=O)[nH]c(C4CCCN(C(=O)c5ccco5)C4)nc32)cc1 (stereo not drawn) | 4.55%
COc1ccc(OC)c(/C=N/NC(=O)CSc2nnc(C)n2-c2ccccc2)c1 | 4.2%
Nc1nc2n(n1)C(c1ccco1)CC(c1ccc(Cl)c(Cl)c1)N2 (stereo not drawn) | 47.1% (active)
C=CCCC(=O)Nc1nc(C)c(-c2csc(Nc3ccc(Cl)cc3)n2)s1 | 12.2%
O=C1Nc2ccc(Br)cc2/C1=N/N=C/C1=C(N2CCOCC2)C(=C\c2ccccc2)/CC1 | 30.5% (active)
Cc1c(OC(C)C(=O)N[C@@H](Cc2ccccc2)C(=O)O)ccc2c3c(c(=O)oc12)CCCC3 (stereo partly drawn) | 3.9%

Structure (SMILES) | inhibition
COC(=O)[C@@]1(Cc2ccc(OC)cc2)[C@H]2c3cc(C(=O)N4CCCC4)n(Cc4ccc(OC(F)(F)F)cc4)c3C[C@H]2CN1C(=O)c1ccccc1 | 15.7%
Cn1c(N)c(C(=O)COC(=O)c2cccc(S(=O)(=O)N3CCOCC3)c2)c(=O)n(C)c1=O | -4.47%
O=C(NC(Cc1c[nH]c2ccccc12)C(=O)N/N=C/c1ccc(Br)cc1)c1cccs1 (stereo not drawn) | 32% (active)
CC(=O)NC(Cc1c[nH]c2ccccc12)C(=O)NCCc1ccccc1 (stereo not drawn) | -5.17%
COc1ccc(Cl)cc1C=CC=NNC(=O)c1ccncc1 | 9.06%
Cc1c(C(=O)OCC(=O)N(CCC#N)c2ccccc2)oc2c1ccc1ccccc12 | -4.25%
COC(C[C@@H]1O[C@@H]1C(=O)[C@@H](C)OCc1ccccc1)OC | -1.07%
S=c1[nH]nc(NCCc2ccccc2)s1 | 6.24%
O=C(NC(=O)N1CCSCC1)c1c(Cl)cccc1Cl | 17.8%
CC1=C(C)CC2C(=O)N(c3cccc4ccccc34)C(=O)C2C1 (stereo not drawn) | -0.224%
O=C(CC1SC(=Nc2ccccc2)N(Cc2ccccn2)C1=O)Nc1cccc(Cl)c1 (stereo not drawn) | 7.98%
Nc1ncnc2c1cnn2C1CC(O)C(CO)O1 (stereo not drawn) | 4.49%
CCOc1ccc(NC(=O)c2ccc(NC(=O)COC(=O)c3ccc(NC(=O)CC#N)cc3)cc2)cc1 | 39.8% (active)
CN(C)c1ccc(-n2cccc2/C=N/n2cnnc2)cc1 | -0.713%
Cc1ccc(NC(=O)N2CCC(c3nc4c(nnn4Cc4c(F)cccc4Cl)c(=O)[nH]3)CC2)cc1 | 22.9%
CS(=O)(=O)c1ccc2c(c1)SC1=NC(=O)/C(=C/c3ccco3)C(=N)N12 | 35% (active)
O=C(COC(=O)c1ccc(Oc2ccccc2)cc1)Nc1nnc(-c2ccccc2)o1 | 47.6% (active)
COc1cc(Cl)c(C)cc1NC(=O)[C@@H]1CCCN1C(=O)c1cccs1 | -0.625%
Cc1cc(C)cc(N(CC(=O)Nc2c(C)n(C)n(-c3ccccc3)c2=O)S(C)(=O)=O)c1 | 0.515%
CCOc1ccc(-c2cn(S(=O)(=O)c3cccc4nsnc34)nc2N)cc1 | -0.18%
CCOc1ccc2[nH]c(=O)c(CN(Cc3nnnn3CCc3ccccc3)CC3CCCO3)cc2c1 (stereo not drawn) | 0.283%
CC(C)[C@@H]1NC(=O)c2cc([N+](=O)[O-])cc(I)c2NCCC[C@@H](C(=O)NC(CC(=O)O)C(N)=O)NC(=O)[C@H](CO)NC1=O (stereo partly drawn) | -2.22%
CCn1cc(C(=O)NCCCN2CCCCCC2)c(=O)c2cc(S(=O)(=O)N3CCc4ccccc4C3)ccc21 | 25.6% (active)

Structure (SMILES) | inhibition
CC(C)NC(=O)NC(=O)COC(=O)c1ccc(NC(=O)CC#N)cc1 | 0.78%
O=C1/C(=C/c2ccc(F)cc2)SC(=S)N1NS(=O)(=O)c1ccccc1 | 5.39%
C=CCOc1ccccc1NC(=O)CN1C(=O)CNC1=O | -2.12%
NC(=O)C1CC(=O)N(c2ccc(OCC(=O)NCc3ccccc3)cc2)C1 (stereo not drawn) | 1.55%
COc1ccc(C2(CNC(=O)C(c3ccccc3)c3ccccc3)CCOCC2)cc1OC | -2.03%
CCn1cc(CN2CCN(CC(C)(C)C)C(CCO)C2)c2ccccc21 (stereo not drawn) | -1.34%
COc1cccc(N(CC(=O)NC2CCCCCC2)S(=O)(=O)c2ccccc2)c1 | -2.69%
COC(=O)CC(CC(=O)OC)n1cccc1 | -1.87%
NC(c1csc(NC(=O)Nc2ccccc2Oc2ccccc2)n1)c1ccccc1Cl (stereo not drawn) | 40.7% (active)
C=CCOc1cccc(C2C(C(=O)c3ccc(C)o3)=C(O)C(=O)N2CCN2CCOCC2)c1 (stereo not drawn) | 6.48%
CCCCn1ccnc1C(=O)c1cccc(S(=O)(=O)N2c3ccccc3CC2C)c1 (stereo not drawn) | 9.25%
O=C(O)CCC(=O)NCc1ccc(C(=O)O)cc1 | -1.86%
O=C(O)CCN(Cc1ccccc1)S(=O)(=O)c1c(Cl)cccc1Cl | -4.97%
Cc1ccc(NC(=O)c2sc3nc(N)c(C#N)cc3c2N)cc1 | 12.7%
CCCCNC(=O)C[C@@H]1C[C@@]2(C(=O)OCC)CCC=C2N(Cc2cccc3ccccc23)C1=O | -3.88%
Cc1ccc(C)c(OCCC(=O)OCC(=O)c2ccc3c(c2)NC(=O)CO3)c1 | -5.39%
CCOc1ccc(S(=O)(=O)N2CCCCC2)cc1NC(=O)CN1CCCC1c1cccs1 (stereo not drawn) | 5.31%
CC(C)COC(=O)c1ccc(NC(=O)C2C3C=CC(C3)C2C(=O)O)cc1 (stereo not drawn) | 3.38%
COc1cccc2c1C(=O)c1c(O)c3c(c(O)c1C2=O)CC(O)(C(C)=NNC(=O)c1ccc(Cl)c(Cl)c1)CC3OC1CC(N)C(O)C(C)O1 (stereo not drawn) | 38.5% (active)
N#C/C(C(=O)N1CCOCC1)=C1/SC(Cc2ccc(F)cc2)C(=O)N1c1ccccc1 (stereo not drawn) | 5.64%
O=C1CCCN1C(=O)COc1ccc([N+](=O)[O-])cc1 | 0.0869%
CC(c1ccccn1)N(C)C(=O)c1ccc2nc(Cc3cccc(Cl)c3)oc2c1 (stereo not drawn) | -8.59%
